KB-3-1 cytotox: KB-3-1 parental cell cytotoxicity; Potency, µM (doses to about 46.1 µM), most hits filed as cytotoxic; 1.4% of 400,000 active; KB-3-1 viability, CellTiter-Glo ATP luminescence, 72 h; note: % is set by controls: 0 for no effect and ±100 for the full control effect; nearly all actives have a fitted effect of over 60% in size
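KB-3-1 cells, DMEM (no phenol red) + 10% FBS; compound by pin transfer, 72 h, 37 °C. Readout: CellTiter-Glo luminescence after 10 min. Data normalized, curve-fitted.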
SW480 rereplic: inducers of DNA re-replication in SW480 colon cancer cells; Potency, µM (highest dose often 46.1 µM), for inactives: at the top dose re-replication activation, hits mostly activators; SW480 DNA re-replication, Hoechst DNA content imaging, 48 h; AID 624297; 1.8% of 340,000 active; note: % of control where 0% means no effect; nearly all actives have a fitted effect of over 55% in size
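First, 250 cells per well were seeded. Next, compound or vehicle (23 nL) was pinned in, plates sat 48 hr at 37 C. Finally Hoechst was added for 40 min before fluorescence scanning.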
RORgamma inh: blocks mouse ROR gamma transcriptional activity | 5.4% of 310,000 active | P51450 | Potency, µM (doses to about 53.6 µM), for inactives: at the top dose activity change, negative = inhibition, usual class: inhibitors | Drosophila S2 Gal4-RORgamma UAS-luciferase reporter, 20 h; note: % is set by controls: 0 for no effect and ±100 for the full control effect; nearly all actives have a fitted effect of over 60% in size
Target sequence (P51450 whole entry, looked up, the tested form may be a part): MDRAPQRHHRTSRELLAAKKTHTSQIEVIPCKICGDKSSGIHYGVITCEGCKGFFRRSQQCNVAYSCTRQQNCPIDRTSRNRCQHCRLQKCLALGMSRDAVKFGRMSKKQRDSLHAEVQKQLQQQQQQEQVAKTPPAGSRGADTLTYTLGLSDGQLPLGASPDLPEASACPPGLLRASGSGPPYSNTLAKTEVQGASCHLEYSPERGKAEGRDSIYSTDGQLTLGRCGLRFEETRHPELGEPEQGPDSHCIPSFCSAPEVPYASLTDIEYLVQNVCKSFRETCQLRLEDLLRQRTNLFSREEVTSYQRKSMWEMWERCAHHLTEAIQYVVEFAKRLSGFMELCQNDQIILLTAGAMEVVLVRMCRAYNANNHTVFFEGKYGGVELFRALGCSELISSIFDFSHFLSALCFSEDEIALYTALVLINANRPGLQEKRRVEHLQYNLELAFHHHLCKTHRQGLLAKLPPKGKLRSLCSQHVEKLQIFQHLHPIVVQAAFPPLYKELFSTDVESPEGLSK
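A Gal4/UAS one-hybrid system in insect cells: metallothionein-promoter Gal4–ROR gamma fusion plus Photinus luciferase reporter. Copper sulfate 700 uM final, 20 hr ambient incubation, luminescent detection after 10 min with reagent.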
VP16 counter: Gal4-VP16 reporter inhibition counter-screen. AID 2546. Potency, µM (titrated, usually from 53.6 µM), for the others: at the top dose activity, negative = inhibition, usual class: inhibitors. Drosophila S2 Gal4-VP16 UAS-luciferase, luminescence, 20 h. 3.5% of 310,000 active;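 note: Gal4-VP16 expression switched on by copper sulfate through the metallothionein promoter; % is set by controls: 0 for no effect and ±100 for the full control effect; nearly all actives have a fitted effect of over 50% in size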
MCF10A rerep: induces DNA re-replication in MCF 10a normal breast cells; MCF 10A DNA re-replication, Hoechst nuclear intensity, 48 h; Potency, µM (doses to about 46.1 µM), for inactives: at the top dose activity, positive = re-replication, most hits filed as activators; 2.9% of 350,000 active; note: % of control where 0% means no effect; nearly all actives have a fitted effect of over 50% in size
KB-V1 MDR tox: kills drug-selected multidrug resistant KB-V1 cells; 3.4% of 400,000 active; Potency, µM (series often up to 46.1 µM), actives largely listed as cytotoxic; KB-V1 MDR cells viability, CellTiter-Glo, 72 h; note: % is set by controls: 0 for no effect and ±100 for the full control effect; nearly all actives have a fitted effect of over 60% in size
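Drug-selected KB-V1 cells, grown in DMEM lacking phenol red with 10% FBS, receive compound titrations; after three days at 37 degrees C, surviving cell ATP is quantified by CellTiter-Glo luminescence and responses normalized and curve-fitted.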
An asterisk follows results filed as active; [ ] = another dose, or the depositor's remark. An excerpt weighted towards active compounds, which were near 10% of everything screened. Calls come from the whole dose curve; as a rule, active = well fitted curve in the direction sought with a large enough effect; inconclusive = small, poorly fitted or top-dose-only effect, or another doubt; inactive = no such curve, though single readings can be large; an effect the other way counts as inactive or inconclusive. Potency is the fitted concentration of half-maximal effect.

Screening COc1ccc2nc(Nc3nc(CSc4nnnn4-c4ccccc4)cc(=O)[nH]3)nc(C)c2c1 returned KB-3-1 cytotox inconclusive, SW480 rereplic -3%, RORgamma inh -3%, VP16 counter -4%, MCF10A rerep -1% and KB-V1 MDR tox 16µM*.
For CC1C(=O)N(Cc2cn(CC3CCCCC3)nn2)CCS(=O)(=O)N1Cc1ccc(-c2ccc(Cl)cc2)cc1 (stereo unspecified) the results were KB-3-1 cytotox inconclusive and KB-V1 MDR tox 18µM*.
For CCn1c(N2CCN(CC(=O)c3c(C)n(C)c4ccc(OC)cc34)CC2)nc2c1c(=O)[nH]c(=O)n2C the results were KB-3-1 cytotox 21µM*, SW480 rereplic -5%, RORgamma inh -5%, VP16 counter -6%, MCF10A rerep 20% and KB-V1 MDR tox inactive.
For CC(C)(C)c1ccc(S(=O)(=O)NCC(=O)N2CCCC2)cc1 the results were KB-3-1 cytotox inactive, SW480 rereplic 5.8µM*, RORgamma inh -14%[1.91 µM], VP16 counter 4%, MCF10A rerep -3% and KB-V1 MDR tox inactive.
Cc1ccc(-n2[nH]c(C)c(C=Nc3ccc4[nH]c(=O)[nH]c4c3)c2=O)cc1 was read as KB-3-1 cytotox 21µM*, SW480 rereplic inconclusive, RORgamma inh 22%[10 µM], VP16 counter inconclusive, MCF10A rerep inconclusive and KB-V1 MDR tox inconclusive.
Screening Cc1ccc(Cl)cc1NC(=O)C(=O)NCC(c1cccnc1)N1CCc2ccccc21 (stereo unspecified) returned KB-3-1 cytotox inactive and KB-V1 MDR tox inconclusive.
`O=c1c(Cl)c(NCCO)cnn1-c1cccc(Cl)c1` gave KB-3-1 cytotox inactive, SW480 rereplic inconclusive, RORgamma inh 17%, VP16 counter 1%, MCF10A rerep -14% and KB-V1 MDR tox inconclusive.
`CC(/C=C1\SC(=S)N(NC(=O)c2ccccc2C)C1=O)=C\c1ccccc1` gave KB-3-1 cytotox inactive, SW480 rereplic -15%, RORgamma inh -26%, VP16 counter -11%, MCF10A rerep 10µM* and KB-V1 MDR tox inactive.
For COc1ccc(-n2c(COc3ccc(C)cc3)n[nH]c2=S)cc1 the results were KB-3-1 cytotox inactive, SW480 rereplic 4%, RORgamma inh 5.6µM*, VP16 counter 7.1µM*, MCF10A rerep -9% and KB-V1 MDR tox inactive.
For CC1C(=O)CCC2[C@]1(C)CCC1[C@]2(C)CC[C@@]2(C)C3CC(C)(C)CC[C@]3(C)CC[C@@]12C (stereo partly specified) the results were RORgamma inh -5% and VP16 counter 0%.
O=C(Nc1nc(-c2ccccc2)cs1)c1ccccc1NS(=O)(=O)c1ccc(F)cc1 was read as KB-3-1 cytotox 6.5µM*, SW480 rereplic -1%, RORgamma inh inconclusive, VP16 counter 5.6µM*, MCF10A rerep 16µM* and KB-V1 MDR tox 16µM*.
`Cc1ccc2nc3c(cc2c1)c(NC(=O)C(C)(C)C)nn3CC(C)C` gave KB-3-1 cytotox inactive, SW480 rereplic inconclusive, RORgamma inh 2%, VP16 counter -10%, MCF10A rerep 2.9µM* and KB-V1 MDR tox inactive.
`O=C(CCC(=O)N1CCc2ccccc2C1)N1CCN(S(=O)(=O)c2ccccc2)CC1` gave KB-3-1 cytotox inactive, SW480 rereplic 0%, RORgamma inh -27%, VP16 counter -8%, MCF10A rerep -3% and KB-V1 MDR tox 13µM*.
CCc1nnc(NC(=O)CN2CCN(c3nc(-c4ccccc4)cs3)CC2)s1 was read as KB-3-1 cytotox inactive, SW480 rereplic inconclusive, RORgamma inh 11µM*, VP16 counter inconclusive, MCF10A rerep inconclusive and KB-V1 MDR tox 21µM*.
`C=CCN(c1ccccc1OC)S(=O)(=O)c1cccc(C(=O)OCC(=O)N2CC(C)OC(C)C2)c1` (stereo unspecified) gave KB-3-1 cytotox inactive, SW480 rereplic 7%, MCF10A rerep 11% and KB-V1 MDR tox 4.1µM*.
For CN(C)CCNc1ccc(-c2nn(C)c(=O)c3ccccc23)cc1[N+](=O)[O-] the results were KB-3-1 cytotox inconclusive, SW480 rereplic -4%, RORgamma inh -14%, VP16 counter 2%, MCF10A rerep -1% and KB-V1 MDR tox 23µM*.
`CC(C)(C)NC(=O)C(c1ccco1)N(C(=O)Cn1nnc(-c2ccc(F)cc2)n1)c1ccccc1` (stereo unspecified) gave KB-3-1 cytotox inconclusive, SW480 rereplic -1%, MCF10A rerep -7% and KB-V1 MDR tox 3.7µM*.
CSc1ncccc1C(=O)OCC(=O)Nc1ccc(S(=O)(=O)N2CCCC2)cc1 was read as KB-3-1 cytotox inactive, SW480 rereplic -5%, RORgamma inh 43%, VP16 counter -3%, MCF10A rerep -1% and KB-V1 MDR tox inactive.
CNC(=S)NCCCCc1cnc[nH]1 was read as RORgamma inh 7% and VP16 counter 4%.
`CCCCN=Cc1c(C)[nH]n(-c2ccccc2)c1=S` gave KB-3-1 cytotox inactive, SW480 rereplic -5%, RORgamma inh 0.63µM*, VP16 counter 2.5µM*, MCF10A rerep -3% and KB-V1 MDR tox inactive.
O=C(CC[C@H]1O[C@@H](n2cnc3c(NC(=O)c4ccccc4)ncnc32)[C@H](O)[C@@H]1O)NCC1CCN(Cc2ccccc2)CC1 was read as KB-3-1 cytotox inactive and KB-V1 MDR tox inactive.
`Cc1ccc(COC(=O)c2cc([N+](=O)[O-])ccc2N2CCOCC2)cc1` gave RORgamma inh 45% and VP16 counter -9%.
Cc1ccc(NC(=O)C(OC(=O)c2ccc(O)cc2)c2ccccc2)cc1Cl (stereo unspecified) was read as KB-3-1 cytotox inactive, SW480 rereplic 5%, RORgamma inh -26%, VP16 counter -8%, MCF10A rerep 26µM* and KB-V1 MDR tox inactive.
COCCCN1C(=O)C(CC(=O)NCCN2CCOCC2)CC(C(=O)N2CCOCC2)=C1C (stereo unspecified) was read as KB-3-1 cytotox inactive and KB-V1 MDR tox inactive.
Screening CCSc1nnc(NC(=O)CSc2nnc(CNC(=O)c3ccc(OC)c(OC)c3)o2)s1 returned KB-3-1 cytotox inactive, SW480 rereplic -26%, RORgamma inh 18µM*, VP16 counter inconclusive, MCF10A rerep -9% and KB-V1 MDR tox inactive.
Screening CCC(CC)C(=O)N1N=C(c2ccc(NS(C)(=O)=O)cc2)CC1c1ccc(C)cc1 (stereo unspecified) returned KB-3-1 cytotox inactive, SW480 rereplic -11%, RORgamma inh inconclusive, VP16 counter -19%, MCF10A rerep 4% and KB-V1 MDR tox 18µM*.
